KCNQ2 enhance – potentiators of rat KCNQ2 potassium channel | AID 2239 | O88943 | 310,000 compounds, 0.54% hits | B-score at 10 µM | CHO-K1 KCNQ2, FluxOR thallium flux fluorescence; hits give high values;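 active = fluorescence ratio B-score at least 3 SD of library B-scores, with initial fluorescence B-score within 3 of them, cut at about 5.3 in these data; same plate scores as AID 2156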;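 note: B-score of peak minus minimum over baseline fluorescence ratio after K+ and Tl+ stimulus; positive B-score means potentiation of KCNQ2 with more thallium influx and brighter signal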
Target sequence (O88943 whole entry, looked up): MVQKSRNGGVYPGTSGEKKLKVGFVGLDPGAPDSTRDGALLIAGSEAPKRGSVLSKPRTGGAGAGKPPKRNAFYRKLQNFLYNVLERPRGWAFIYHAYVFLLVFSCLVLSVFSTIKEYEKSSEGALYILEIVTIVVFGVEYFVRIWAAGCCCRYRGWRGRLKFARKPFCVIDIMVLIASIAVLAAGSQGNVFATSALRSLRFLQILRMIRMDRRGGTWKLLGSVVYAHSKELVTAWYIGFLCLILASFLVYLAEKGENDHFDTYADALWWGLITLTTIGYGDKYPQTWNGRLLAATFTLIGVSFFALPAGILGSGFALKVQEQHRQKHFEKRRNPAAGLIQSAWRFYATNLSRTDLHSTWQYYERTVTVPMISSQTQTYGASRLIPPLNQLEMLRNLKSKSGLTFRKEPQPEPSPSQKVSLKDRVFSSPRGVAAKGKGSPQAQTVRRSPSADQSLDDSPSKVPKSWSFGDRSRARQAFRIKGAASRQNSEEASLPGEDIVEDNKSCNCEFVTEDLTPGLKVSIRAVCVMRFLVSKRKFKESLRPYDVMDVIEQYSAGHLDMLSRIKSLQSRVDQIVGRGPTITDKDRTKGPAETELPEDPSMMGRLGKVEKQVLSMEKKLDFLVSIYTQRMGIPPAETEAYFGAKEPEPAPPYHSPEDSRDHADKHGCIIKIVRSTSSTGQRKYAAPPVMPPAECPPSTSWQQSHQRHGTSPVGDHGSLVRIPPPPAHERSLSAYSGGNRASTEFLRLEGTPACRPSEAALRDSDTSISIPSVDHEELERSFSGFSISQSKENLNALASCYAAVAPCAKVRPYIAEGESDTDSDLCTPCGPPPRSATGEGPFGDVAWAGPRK
KCNQ2 inh – inhibitors of rat KCNQ2 potassium channel. B-score at 10 µM. 310,000 compounds, 1.1% hits. AID 2156. CHO-K1 KCNQ2, FluxOR thallium flux, 20 min; hits give low values;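 active = fluorescence ratio B-score at most minus 3 library SDs, with starting brightness B-score within 2 library SDs, cut at about -5.5 in these data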
Hits are given with their value; - = inactive; . = no result shown. An excerpt weighted towards active compounds, which were near 1.6% of everything screened.

SMILES	KCNQ2 enhance	KCNQ2 inh
O=C(COc1ccc(F)cc1)c1ccc2c(c1)CCCC2	.	-
CCOC(=O)C1(CC2CC2)CCN(Cc2ccc(C(=O)OC)cc2)CC1	.	-
Cn1c(SCc2ccccn2)nnc1-c1ccccc1	.	-
Cc1ccc(SCC(=O)N/N=C/c2ccco2)cc1	-	-
COc1ccc(CNC(=O)c2coc(=O)c3ccccc23)c(OC)c1	.	-
Cc1sc(NC(=S)NC(=O)C2CCCCC2)c(C(N)=O)c1C	-	-
Oc1c(Cl)cc(Cl)cc1C=Nc1ccccc1N1CCCC1	-	-
CC(C)OC(=O)c1c(NC(=O)c2ccco2)sc2c1CCCCC2	-	-6.32
CC(=O)Nc1cccc(NC(=O)CCCC2CCCCC2)c1	-	-
Cc1ccccc1Oc1cccc(C(=O)/C(C#N)=C/N(C)C)c1	-	-
O=C(CN(Cc1ccc(Br)cc1)S(=O)(=O)c1ccccc1)NCc1ccccn1	-	-6.5
O=C(/C=C/c1ccco1)NC(=S)Nc1cc(C(F)(F)F)ccc1N1CCOCC1	-	-7.3
COc1cc(OC)c(N(C)S(=O)(=O)c2cccc(C(=O)OCC(=O)c3c[nH]c4ccccc34)c2)cc1Cl	6.3	-
Cc1cc(S(=O)(=O)N(Cc2ccc3c(c2)OCO3)CC2CCCO2)ccc1-n1cnnn1 (stereo not given)	.	-
CC(C)Cn1cc(C(=O)N2CCC(C)CC2)c2c3ccccc3n(C)c2c1=O	-	-7.02
S=c1[nH]nc(-c2cc3c(s2)-c2ccccc2CC3)o1	16	-
C#CCSc1nnc(-c2cc3c(C(F)(F)F)nn(C)c3s2)n1C	.	-
N#CC1=C(N)N(c2ncn[nH]2)C2=C(C(=O)CCC2)C1c1ccccc1 (stereo not given)	.	-
Cn1c(=O)[nH]c2ccc([N+](=O)[O-])nc21	.	-
O=S(=O)(c1cccc(C(F)(F)F)c1)N1CCC(c2cc(-c3cccc4ccccc34)n[nH]2)CC1	-	-6.1
N#Cc1c(C(F)(F)F)cc(-c2ccc(F)cc2)[nH]c1=O	-	-
COc1ccc2oc(C(=O)OCC(=O)NCCc3ccccc3)c(C)c2c1	-	-
Cc1ccc(-n2nc3c(c2NC(=O)c2c(-c4ccccc4Cl)noc2C)CSC3)cc1	-	-7.4
Cc1ccc(C)c(SCC(=O)OCC(=O)NCCNC(=O)COC(=O)CSc2cc(C)ccc2C)c1	-	-
Cc1onc(-c2c(Cl)cccc2Cl)c1C(=O)NN1CCCCCC1	.	-
SMILES	KCNQ2 enhance	KCNQ2 inh
CC(=O)Nc1nc(-c2cccc3ccccc23)cs1	-	-
O=C(CSc1nnc(NC(=O)C2CC2)s1)Nc1ccc(F)cc1F	.	-
Cc1cc(C(=O)Nc2ccc([N+](=O)[O-])cn2)cs1	.	-
CCOC(=O)c1cccc(-n2c(C)cc(C=O)c2C)c1	-	-
CCOc1ccccc1C(=O)Nc1cc(C)ccc1NC(=O)c1ccco1	.	-
COc1ccccc1NC(C)C(=O)N/N=C/c1ccccc1OCc1cccc(Br)c1 (stereo not given)	-	-6.3
O=C(CN(c1ccc(Cl)cc1)S(=O)(=O)c1ccccc1)N1CCN(c2ccccc2)CC1	-	-7.41
Cc1ccc(C(=O)NCCN2C3=NC[C@H](C(C)C)N3C[C@H]2Cc2ccc(O)cc2)cc1Br	.	-
O=C(O)CSCC(=O)N(c1ccccc1)c1ccccc1	-	-
CCSCCc1nnc(NC(=O)Nc2cccc(C(F)(F)F)c2)s1	-	-
Cc1ccc(NC(=O)CN2CCCC2)c2c1CC(C)(C)O2	-	-
COc1ccc(NC(=O)C(Cl)=C(Cl)Cl)cn1	.	-
Nn1c(SC/C=C/c2ccccc2)nnc1-c1ccco1	-	-
COc1cc(CCCN2C(=O)C(=O)NC[C@H]2Cc2cccc3ccccc23)cc(OC)c1OC	9.64	-
CCOc1ccc(-n2cc(C(=O)Nc3cccc(C)n3)c3cc(OC)c(OC)cc3c2=O)cc1	.	-
Cc1c(C(=O)NC(C)C)c(-c2ccccc2)nn1-c1ccccc1	.	-
COc1cc(C(=O)Nc2nnc(-c3sccc3C)s2)cc(OC)c1OC	-	-
CCCC1(C(=O)OC)NC(c2ccc(OC)cc2OC)C2C(=O)N(c3cccc(C(C)=O)c3)C(=O)C21 (stereo not given)	-	-5.9
CC(C)Cn1c(-c2cc(Br)ccc2F)nc2c1c(=O)[nH]c(=O)n2CC(C)C	-	-6.46
COc1ccc(/C=N/Nc2nc(C)cc(-c3ccccc3)n2)c(OC)c1	-	-
Cc1cc(C(F)(F)F)n2nc(-c3cnn(C)c3C(F)(F)F)c(Br)c2n1	-	-
CCCCc1ccc(S(=O)(=O)NCCCN2CCCC2=O)cc1	.	-
COc1ccccc1NC(=O)/C(=C/c1cccc([N+](=O)[O-])c1)c1ccccc1	-	-5.98
CN1CCN(S(=O)(=O)c2cccc(C(=O)Oc3ccccc3Cl)c2)CC1	.	-
O=c1c2ccccc2nc(-c2ccc(Cl)cc2Cl)n1O	-	-
SMILES	KCNQ2 enhance	KCNQ2 inh
Cc1ccc(S(=O)(=O)NC(=O)c2cc(C)n(-c3ccc(N(C)C)cc3)c2C)cc1	-	-
Clc1ccc(OCCN2CCN(c3ncnc4sccc34)CC2)cc1	-	-6.05
C#Cc1ccc([C@H]2C=C(C(=O)O)O[C@@H](OCCCCO)C2)cc1	-	-
CCCn1c(=O)c(C(=O)NCCc2ccc(Cl)cc2)c(O)c2ccccc21	-	-5.56
O=C(Nc1cccc(F)c1)N1CC=C(c2ccc(Cl)cc2)CC1	-	-6.6
Cc1cccc(NC(=O)c2cccc(S(=O)(=O)NCc3ccccc3)c2)n1	.	-
COc1ccccc1C(=O)Nc1c(C(=O)N(CCN(C)C)Cc2ccco2)oc2ccccc12	-	-6.98
COC(=O)c1c(-c2c(Cl)cccc2Cl)noc1NC(=O)NN1CCOCC1	.	-
CCn1c(C)c(C)c2cc(C(=O)Nc3cccc(Cl)c3)ccc21	-	-6.6
Cc1ccc(S(=O)(=O)N2CCOCC2)cc1C(=O)Nc1ccc(S(=O)(=O)Nc2nccs2)cc1	.	-
Cc1ccc(C)c(NC(=O)CN(C)C(=O)c2ccc(-c3cccc(C(F)(F)F)c3)o2)c1	.	-
Cc1cc(N2CCCC2)nc2ccc(NC(=S)NCCCN3CCC(C)CC3)cc12	.	-
Cc1c(Cl)cccc1NC(=S)N1CCCCCC1	-	-
COC(=O)C(CC(=O)c1ccc(Cl)cc1)c1ccc(C(C)C)cc1 (stereo not given)	-	-5.86
CCCCOc1ccc(C(=O)N/C(=C\c2cccc([N+](=O)[O-])c2)C(=O)OCCC)cc1	.	-
c1ccc(N(c2ccccc2)c2nc(N3CCCC3)nc(-n3ccnc3)n2)cc1	.	-
CSc1ncc(CO)n1Cc1ccccc1	-	-
O=C(NCCc1ccccc1)C1CCN(c2ncccn2)CC1	.	-
O=C(O)C(c1ccccc1)N1CCCC1 (stereo not given)	-	-
CC(C)(C)c1nn(-c2ccccc2)c2nc(Cl)c(C=O)cc12	.	-
O=c1c(NCCc2ccc(Cl)cc2)c(-c2ccccc2)c1=O	-	-
Cc1cc(C)c2c(=O)n(CC(=O)NCCCN3CCN(c4ccccc4F)CC3)sc2n1	-	-9.9
CCc1cc2c(=O)[nH]c(-c3ccccn3)nc2s1	10.9	-
CCOC(=O)N1CCN(c2nc(N(c3ccccc3)c3ccccc3)nc(-n3ccnc3)n2)CC1	-	-5.98
COc1ccc(S(=O)(=O)N2CCCCCC2)cc1C(=O)N(C)Cc1ccccc1F	-	-5.8
Cc1cc(OCc2cc(C(=O)N(C)Cc3ccccn3)no2)cc(C)c1Cl	.	-
Cc1cc(C)cc(OCC(=O)Nc2ccccc2N2CCCCC2)c1	.	-
COc1ccccc1N=Nc1nc(-c2ccccc2)c(-c2ccccc2)[nH]1	.	-

Screens from PubChem.
